In PubChem BioAssay (Tox21):
Where “and” joins values, the source holds several entries; their conditions need not be identical. Equal entries are not always repeated. Records with an inconclusive call do not appear. A call without a number means that no potency is given here. More than one record can exist for a structure, and the calls need not agree. Calls of active or inactive are those of the source. Calls follow the shape of the full dose curve.

test: p53 small molecule agonists, cell-based qHTS assay with rat liver microsomes: qHTS cell viability counter screen (AID 1963580); settings: p53RE-bla HCT-116 + rat microsomes, ATP viability, 16 h; series mostly up to 66 µM; activity change, negative = cytotoxicity: at the top concentration; also: nearly all actives have a fitted effect of over 45% in size
From the text: National Center for Advancing Translational Sciences [NCATS]
Division of Preclinical Innovation [DPI]
U.S. Environmental Protection Agency [EPA]
National Institutes of Environmental Health Sciences [NIEHS]
National Toxicology Program [NTP]
U.S. Food and Drug Administration [FDA]
p53, a tumor suppressor protein, is activated following cellular insult, including DNA damage and other cellular stresses. The activation of p53 regulates cell fate by inducing DNA repair, cell cycle arrest, apoptosis, or cellular senescence. The activation of p53, therefore, is a good indicator of DNA damage and other cellular stresses. The CellSensor p53RE-bla HCT-116 cell line contains a stably integrated beta-lactamase reporter gene under control of the p53 response elements. The activation of the reporter gene under culture conditions can be detected by fluorescence intensity. This cell line was used to screen the Tox21 10K compound library in the condition of presence of rat liver microsomes and to identify agonists that activate the p53 signaling pathway after in vitro metabolic activation (Ooka et al., Archive of Toxicology 96:1975-1987, 2022). The cytotoxicity of the Tox21 compound library against the p53 RE-bla HCT-116 cell line was tested in parallel by measuring the intra cellular ATP content in the same wells.
Tox21 Assay Protocol Summary:
The p53RE-bla cells were dispensed at 4,000cells/3ul/well in 1536-well black-clear bottom plates. After the assay plates were incubated at 37 C, 5% CO2 incubator for 5 hours, 23 nL of compounds dissolved in DMSO, positive controls or DMSO only was transferred to the assay plate. Following compound addition, 3 uL of rat liver microsomes (Molecular Toxicology, Boone, NC) at final concentration of 0.5 mg/mL and 1uL of B-Nicotinamide adenine dinucleotide 2'-phosphate (NADPH) at final concentration of 0.5 mg/mL were transferred to the assay plate. The plates were incubated at 37 C for 16 hours. 1 uL of LiveBLAzer detection mixture was added to each well and the plates were incubated at room temperature in the dark for 2 h. Fluorescence intensity at 460 and 530 nm emission and 405 nm excitation were measured by an Envision plate reader. For cell viability readout that measures cytotoxicity, 4 ul/well of CellTiter-Glo reagent was added into the assay plates using a Flying Reagent Dispenser. After 30 min incubation at room temperature, the luminescence intensity in the plates was measured using a ViewLux plate reader.
Potency is read from the fitted curve at half-maximal effect.

Row | Compound | Potency | activity change, negative = cytotoxicity
1 | O=C(CCl)CCl | inactive | –
2 | C=CC(N)=O | – | 2.09% (inactive)
3 | O=C(O)COc1cc(Cl)c(Cl)cc1Cl | inactive | –
4 | C=CC(Cl)CCl (stereo not given) | inactive | –
5 | C=C(C)[C@H]1Cc2c(ccc3c2O[C@@H]2COc4cc(OC)c(OC)cc4[C@@H]2C3=O)O1 | inactive | –
6 | CCCCCCCCOC(=O)c1ccc(C(=O)OCCCCCCCC)c(C(=O)OCCCCCCCC)c1 | – | -4.29% (inactive)
7 | CNC(=O)Oc1cccc2c1OC(C)(C)C2 | inactive | –
8 | CC(C)C1(C)N=C(c2ncccc2C(=O)O)NC1=O (stereo not given) | – | 10.2% (inactive)
9 | Clc1ccc(C(c2ccccc2Cl)C(Cl)(Cl)Cl)cc1 (stereo not given) | inactive | –
10 | CCCCCCCCCCOC(=O)c1ccccc1C(=O)OCCCCCCCCCC | – | -0.889% (inactive)
11 | c1ccc(-c2cccc(-c3ccccc3)c2)cc1 | inactive | –
12 | CCOP(=O)(O)OCC (tested in a mixture with another compound) | inactive and 36.1 µM (active) | –
13 | C=CCSSCC=C | – | -7.14% (inactive)
14 | CCOP(=S)(OCC)Oc1cnc2ccccc2n1 | inactive | –
15 | O=C(Cl)OCc1ccccc1 | – | 0.752% (inactive)
16 | CCCCN(CCCC)N=O | inactive | –
17 | COc1cc(OC)nc(Sc2cccc(Cl)c2C(=O)O)n1 | – | -11.5% (inactive)
18 | C1CCC2CCCCC2C1 (stereo not given) | – | 4.12% (inactive)
19 | S=c1[nH]c2ccccc2[nH]1 | inactive | –
20 | CCCCCCCCCCCC(=O)O | inactive | –

Row | Compound | Potency | activity change, negative = cytotoxicity
21 | NC(=O)CCl | – | -4.73% (inactive)
22 | CN(C)[C@@H]1C(=O)C(C(N)=O)=C(O)[C@@]2(O)C(=O)C3=C(O)c4c(O)cccc4[C@@](C)(O)[C@H]3C[C@@H]12 | inactive | –
23 | CCOP(=S)(OCC)Oc1ccc([N+](=O)[O-])cc1 | inactive | –
24 | O=C(O)CCCc1ccc(N(CCCl)CCCl)cc1 | inactive | –
25 | CCOP(=S)(OCC)SCSc1cc(Cl)ccc1Cl | – | 3.57% (inactive)
26 | Nc1ccccc1 | inactive | –
27 | ClCc1ccccc1CCl | – | 0.607% (inactive)
28 | CC(NC(C)(C)C)C(=O)c1cccc(Cl)c1 (stereo not given) | inactive | –
29 | Cc1[nH]c(=O)n(C(C)(C)C)c(=O)c1Cl | – | -2.15% (inactive)
30 | c1ccc(N2CCNCC2)cc1 | – | 0.345% [at 30.3 µM] (inactive)
31 | S=C1NCCN1 | inactive | –
32 | Cc1ccc(O)c(C)c1 | inactive | –
33 | N#CSCSC#N | 37.2 µM (active) | –
34 | CCC(C)C(C)(COC(N)=O)COC(N)=O (stereo not given) | – | -0.43% [at 30.3 µM] (inactive)
35 | NC(=O)c1cc([N+](=O)[O-])cc([N+](=O)[O-])c1 | – | -7.13% [at 30.3 µM] (inactive)
36 | Nc1ncc([N+](=O)[O-])s1 | inactive | –
37 | CCOP(=S)(OCC)SCn1c(=O)oc2cc(Cl)ccc21 | inactive | –
38 | COP(=S)(OC)SCn1nnc2ccccc2c1=O | inactive | –
39 | CC(C)N(C(=O)SCC(Cl)=C(Cl)Cl)C(C)C | inactive | –
40 | c1ccc2c(c1)Oc1ccccc1O2 | inactive | –
